Source: PubChem (National Center for Advancing Translational Sciences (NCATS))
Eya2 phos inh: qHTS Assay for Inhibitors of the Phosphatase Activity of Eya2. Protein phosphatase EYA2 (Homo sapiens), O00167. recombinant Eya2, OMFP fluorescence dephosphorylation (OMFP is methylfluorescein phosphate). Potency, µM (titrated, usually from 76.9 µM), for inactives: at the top dose activity, negative = inhibition, hits mostly inhibitors. hit rate 0.006% among 330,000. AID 488837, 2010; note: potency is the fitted concentration of half-maximal effect; % is set by controls: 0 for no effect and ±100 for the full control effect
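Eya2 protein (added as 0.2 uM solution) was preincubated with compound for 10 min at ambient temperature in 50 mM HEPES pH 7.5, 50 mM NaCl, 5 uM MgCl2, 0.05% BSA, 1 mM DTT. OMFP (added at 50 uM) then reacted 10 min; fluorescence read at 485/525 nm.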
D1 agonist: Allosteric Agonists of the Human D1 Dopamine Receptor: qHTS; D(1A) dopamine receptor (Homo sapiens), P21728; HEK293 T-REx D1 cells, calcium flux, agonist mode; activation, % at 2 µM; hit rate 1% among 360,000; AID 504660, 2011; in the data active = activation above about 30%; note: 0% is about no effect
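Inducible HEK293 T-REx D1 cells, force-coupled to calcium signalling, were plated at 4000 cells/well with tetracycline and held overnight at 30 C. After no-wash calcium dye loading, compound-evoked calcium rise over 180 s flagged agonists.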
D1 PAM: Potentiators of Human D1 Dopamine Receptor: qHTS; HEK293 TREx D1 cells, calcium flux, dopamine EC20 potentiation; D(1A) dopamine receptor (Homo sapiens), P21728; potentiation, % at 10 µM; hit rate 0.036% among 360,000; in the data active = potentiation above about 30%; note: 0% is about no effect
D1 antag: Antagonist of Human D 1 Dopamine Receptor: qHTS | HEK293 TREx D1 cells, calcium flux, dopamine EC80; stronger effect = lower value | activity change, negative = inhibition, % at 10 µM | D(1A) dopamine receptor (Homo sapiens), P21728 | AID 504652, 2011 | hit rate 3.2% among 360,000; in the data active = activity change below about -30%; note: % is set by controls: 0 for no effect and ±100 for the full control effect
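Compound effects on dopamine-evoked calcium signalling were measured in tetracycline-induced HEK293 Trex D1 cells. Dopamine at EC80 followed a 180 s compound pre-read, and fluorescence was tracked kinetically for 180 s more.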
GALK inhibitor: qHTS Assay for Inhibitors of Human Galactokinase (GALK). hit rate 0.007% among 270,000. P51570. Purified GALK, Kinase-Glo residual ATP luminescence. Potency, µM (highest dose often 57.5 µM), without a hit: top-dose activity change, negative = inhibition, usual class: inhibitors; note: potency is the fitted concentration of half-maximal effect; % is set by controls: 0 for no effect and ±100 for the full control effect
Target sequence (P51570 whole entry, looked up): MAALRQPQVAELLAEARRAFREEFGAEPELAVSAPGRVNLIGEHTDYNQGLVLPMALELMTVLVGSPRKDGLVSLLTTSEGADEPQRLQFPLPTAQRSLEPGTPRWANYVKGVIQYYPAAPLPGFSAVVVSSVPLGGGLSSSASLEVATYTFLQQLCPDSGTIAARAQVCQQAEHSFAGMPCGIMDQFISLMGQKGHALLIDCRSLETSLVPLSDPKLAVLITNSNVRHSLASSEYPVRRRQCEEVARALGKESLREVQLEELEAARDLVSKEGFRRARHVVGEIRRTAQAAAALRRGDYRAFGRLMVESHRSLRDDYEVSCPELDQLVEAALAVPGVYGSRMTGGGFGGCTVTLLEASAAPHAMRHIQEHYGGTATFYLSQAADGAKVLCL
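Human GALK (5 nM) with 35 uM ATP and 100 uM galactose in 20 mM HEPES pH 8.0, 5 mM MgCl2, 60 mM NaCl, 1 mM DTT, 0.01% BSA. After 1 h at room temperature, leftover ATP was read by Kinase-Glo Plus luminescence.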
USP2a block: qHTS Assay for Inhibitors of Ubiquitin-specific Protease USP2a Using CHOP2 as the Reporter; Potency, µM (highest dose often 38.3 µM), for inactives: at the top dose activity change, negative = inhibition, usual class: inhibitors; hit rate 0.01% among 330,000; USP2 core, Ub-CHOP2 coupled fluorogenic reporter, 485/531; Ubiquitin carboxyl-terminal hydrolase 2 (Homo sapiens), O75604;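 note: potency is the fitted concentration of half-maximal effect; plate controls were DMSO wells for no effect and full inhibition by NEM control for full effect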
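Deubiquitinase activity read as fluorescence (485/531 nm) after Ub-CHOP2 cleavage activates the enterokinase reporter on its substrate; USP2 core 10nM, Ub-CHOP2 and substrate 25nM each, 30min compound preincubation then 60min RT; data normalized to NEM, curves fitted.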
The depositor's hits bear a star; ? = inconclusive; nt = no result shown; ! = not active in a repeat. Hits are enriched below; roughly 3.9% of the tested compounds scored in any of these assays. Unless noted, calls come from the whole dose curve; as a rule, active = well fitted inhibition curve with a large enough effect; inconclusive = small, poorly fitted or top-dose-only effect, or effect the other way; inactive = flat fitted curve, though single readings scatter.

SMILES	Eya2 phos inh	D1 agonist	D1 PAM	D1 antag	GALK inhibitor	USP2a block
O=C(NCCc1ccccc1)c1ccnc(/C=N/O)c1	5%	1	-11	-34*	-4%	2%
NS(=O)(=O)c1ccc(CCNC(=O)C2COc3ccccc3C2)cc1 (configuration not stated)	nt	1	-2	15	nt	nt
CCc1ccccc1NC(=O)CSc1nc(-c2ccccc2)nn1C(=O)c1cccc([N+](=O)[O-])c1	-4%	3	1	2	nt	-1%
C/C(=N\NC(=O)c1cc(Br)ccc1O)c1cccs1	5%	32*	-8	-12	-2%	0%
N#C/C(C(=O)N1CCOCC1)=c1/s/c(=C\c2ccccn2)c(=O)n1-c1ccccc1	12%	0	-4	-26	0%	0%
O=C(Cn1cc2c(n1)CCCC2)Nc1cc(C(F)(F)F)ccc1Cl	nt	8	-1	-2	nt	nt
O=S(=O)(c1cccs1)N1CCN(c2ccnc3cc(Cl)ccc23)CC1	0%	5	1	11	2%	-1%
CCCCc1ccc(NC(=O)Cn2nnc3sc4c(c3c2=O)CCC(C)C4)cc1 (configuration not stated)	nt	4	-2	4	nt	nt
Cc1cccc(N2CCN(CC(O)COc3ccccc3Cl)CC2)c1 (configuration not stated)	-9%	15	-9	-33*	4%	-9%
CC1C(=O)C(C)(C)C(=O)OC1c1ccc([N+](=O)[O-])cc1 (configuration not stated)	4%	1	-3	-9	0%	-1%
CCCCC(=O)NC(=S)NNC(=O)c1ccc(Cl)cc1Cl	8%	0	0	-21	1%	3%
CCOC(=O)N1CCN(S(=O)(=O)c2ccc(C(=O)N(CCCN(C)C)c3nc4ccc(OC)cc4s3)cc2)CC1	-6%	8	-1	31	-3%	1%
CCOc1cc(C(=O)Nc2ccc(F)cc2)cc(Br)c1OC	-26%	10	-1	-53*	-1%	1%
Cc1cccc(NC(=O)NCc2cccnc2)c1C	-21%	2	-4	-34*	-6%	0%
CCCc1nnc(NC(=O)Cn2c(=O)oc3cc(Br)ccc32)s1	2%	62*	-1	-9	5%	2%
CSc1ccc(CCNC(=O)c2ccc(CS(=O)(=O)c3ccc(Br)cc3)o2)cc1	nt	9	-7	-15	nt	nt
Cc1ccc2c(c1)sc1nc(=O)n(-c3ccc(Cl)c(Cl)c3)c(=O)n12	3%	1	1	-39*!	1%	0%
CCOC(=O)CC1C(=O)NCCN1c1nc2c(C)cccn2c(=O)c1/C=C1\SC(=S)N(CC(C)C)C1=O (configuration not stated)	17%	111*	-5	-15	12%	19%
CCSC1=NSC2=NC(=O)/C(=C\c3coc4ccccc4c3=O)C(=N)N12	?	325*	4	-43*	-18%	?
C=CCNC(=O)c1ccc(CN2CCC(Cc3ccccc3)CC2)cc1	2%	6	-12	-58*	-1%	0%
COC(=O)c1ccc(CSc2ccc3nnc(-c4cccnc4)n3n2)o1	1%	2	-14	-46*	0%	1%
COc1ccccc1CNc1ncc(-c2ccccc2)n1C	-4%	7	-3	-49*	1%	-5%
CCc1ccc(C2NC(=O)c3[nH]nc(-c4cccc(OC)c4)c32)cc1 (configuration not stated)	nt	-1	6	-4	nt	nt
COc1ccc(C(=O)NNC(=O)C(NC(=O)c2cc(OC)cc(OC)c2)C(C)C)cc1 (configuration not stated)	-1%	1	-4	-39*	nt	3%
Nc1nonc1/C(=N/O)N1CCN(CCO)CC1	19%	2	0	6	0%	6%
CSc1nc2ccc(S(=O)(=O)N3CCOCC3)cc2s1	13%	0	-6	-1	0%	0%
Cc1cc2nc3c(=O)n(C4CCCCC4)c(=O)[nH]c3nc2cc1N	?	213*	-8	-24	0%	?
